27 molecules from the supplement of paper PMC10981050 can be followed below.

Structures can show the parent of a compound that is named as a salt.

For the assay, the system named is MARIMO. Put plainly: cell viability relative to vehicle control; higher = less cytotoxic. The note with it: 10 µM; SRSF2 genotype: SRSF2 wt/wt. The essentials: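 After removal of identity-inconsistent compounds, the Selleck bioactive, kinase and epigenetic probe libraries were screened on CRISPR-edited mutant clones and isogenic wild-type clones of four leukaemia lines. Plates were 384-well, each well holding 2000 cells in 50 µL medium and receiving a single 10 µM acoustically dispensed dose. CellTiter-Glo luminescence was read 48 h later, after the supernatant was taken off. Genedata Screener was used to express viability as percent of the on-plate vehicle control.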
With `Cc1nc(N)sc1-c1ccnc(Nc2ccc(N3CCOCC3)cc2)n1`, the cell viability worked out at 44.3%.

As to `C=C[C@]1(C)C[C@@H](OC(=O)CSCCN(CC)CC)[C@]2(C)[C@H](C)CC[C@]3(CCC(=O)[C@H]32)[C@@H](C)[C@@H]1O` [Tiamulin], the cell viability came to 92.8%.

`C[C@@H]1CC[C@@]2(OC1)O[C@H]1C[C@H]3[C@@H]4CC=C5C[C@@H](O)C[C@@H](O)[C@]5(C)[C@H]4CC[C@]3(C)[C@H]1[C@@H]2C` [Ruscogenin]: the cell viability was 103%.

With `C[C@@H]1O[C@@H](O[C@H]2[C@H](O[C@H]3CC[C@@]4(C)[C@@H](CC[C@]5(C)[C@@H]4CC=C4[C@@H]6CC(C)(C)CC[C@]6(C(=O)O)CC[C@]45C)[C@]3(C)CO)OC[C@H](O[C@@H]3O[C@H](CO)[C@@H](O)[C@H](O)[C@H]3O)[C@@H]2O)[C@H](O)[C@H](O)[C@H]1O` [Pulsatilla saponin D], the cell viability amounted to 0.67%.

With `Cc1cc(C#N)cc(C)c1Oc1nc(Nc2ccc(C#N)cc2)nc(N)c1Br` [Etravirine (TMC125)], the cell viability was determined as 108%.

As to `CCCNCC(O)COc1ccccc1C(=O)CCc1ccccc1` (configuration not stated) [Propafenone HCl], the cell viability was found to be 70.5%.

As for `CN1CCN(Cc2ccc(Nc3ncc(Cl)c(Nc4ccccc4S(=O)(=O)N(C)C)n3)cc2)CC1`, the cell viability was 4.7%.

As for `O=C(O)CNC(=O)c1nc(Cl)c2ccccc2c1O`, the cell viability was determined as 91.2%.

As to `Cc1cc(C2CCCCC2)n(O)c(=O)c1` [Ciclopirox (Penlac)], the cell viability is 21.8%.

As for `COc1ccc(CCC(=O)Nc2nc3ccc(Cl)cc3s2)cc1OC`, the cell viability is 96.3%.

In the case of `COc1ccc(/C=C/c2cc(O)cc(O[C@@H]3O[C@H](CO)[C@@H](O)[C@H](O)[C@H]3O)c2)cc1O` [Rhapontin], the cell viability is 99.8%.

With `CC(C)=CCCC(C)(OC1OC(COC2OCC(O)C(O)C2O)C(O)C(O)C1O)C1CCC2(C)C1C(O)CC1C3(C)CCC(OC4OC(CO)C(O)C(O)C4O)C(C)(C)C3CCC12C` (configuration not stated) [Gynostemma Extract], the cell viability was 111%.

Turning to `CC1(C)CC[C@]2(C(=O)O)[C@H](O)C[C@]3(C)C(=CC[C@@H]4[C@@]5(C)CC[C@H](O)[C@@](C)(C=O)[C@@H]5CC[C@]43C)[C@@H]2C1` [Quillaic acid], the cell viability came out at 104%.

For `CCN(CC)CCNC(=O)c1c(C)[nH]c(/C=C2\C(=O)Nc3ccc(F)cc32)c1C` [Sunitinib], the cell viability worked out at 23.4%.

On to `CCCCCCCCCCCCCCCC(=O)O` [Palmitic acid], for which the cell viability stood at 114%.

`C=CCS[S+]([O-])CC=C` (configuration not stated) [Allicin]: the cell viability is 84.9%.

For `Cc1ccccc1-c1cc(N2CCN(C)CC2)ncc1N(C)C(=O)C(C)(C)c1cc(C(F)(F)F)cc(C(F)(F)F)c1` [Netupitant], the cell viability was found to be 93.8%.

`CCCCCCCCCCCCCCCCOc1nc2ccc(C)cc2c(=O)o1` [Cetilistat]: the cell viability was determined as 108%.

Take `C[C@H](CCC(=O)O)[C@H]1CC[C@H]2[C@@H]3[C@H](O)C[C@@H]4C[C@H](O)CC[C@]4(C)[C@H]3C[C@H](O)[C@]12C` [Cholic acid]: the cell viability worked out at 98%.

`CCCCC(=O)OCC(=O)[C@H]1[C@H](C)C[C@H]2[C@@H]3C[C@H](F)C4=CC(=O)C=C[C@]4(C)[C@@]3(F)[C@@H](O)C[C@@]21C` [Diflucortolone valerate]: the cell viability is 98.2%.

For the molecule `CCn1cc(-c2cccc(C(F)(F)F)c2)c2sc(C(=N)NC3CCS(=O)(=O)CC3)cc2c1=O`, the cell viability was 45.3%.

For `Cc1c(CN2CCN(C(=O)[C@H](C)O)CC2)sc2c(N3CCOCC3)nc(-c3cnc(N)nc3)nc12` [Apitolisib (GDC-0980, RG7422)], the cell viability is 33.8%.

On to `CC[C@H](NC(=O)[C@H](C)NC)C(=O)N1C[C@@H](O)C[C@H]1Cc1c(-c2[nH]c3cc(F)ccc3c2C[C@@H]2C[C@H](O)CN2C(=O)[C@H](CC)NC(=O)[C@H](C)NC)[nH]c2cc(F)ccc12`, for which the cell viability came to 93.4%.

Regarding `CC1(C)O[C@H]1COc1c2ccoc2cc2oc(=O)ccc12` [Oxypeucedanin], the cell viability amounted to 93.2%.

As to `CCCCCCC1CCC(=O)O1` (configuration not stated), the cell viability was determined as 101%.

In the case of `CN1[C@@H]2CC[C@H]1C[C@@H](OC(=O)c1c[nH]c3ccccc13)C2` [Tropisetron HCl], the cell viability came to 102%.

As for `CC1(C)[C@@H](O[C@H]2O[C@H](C(=O)O)[C@@H](O)[C@H](O)[C@H]2O[C@@H]2O[C@H](C(=O)O)[C@@H](O)[C@H](O)[C@H]2O)CC[C@]2(C)[C@H]3C(=O)C=C4[C@@H]5C[C@@](C)(C(=O)O)CC[C@]5(C)CC[C@@]4(C)[C@]3(C)CC[C@@H]12` [Ammonium Glycyrrhizate], the cell viability was found to be 101%.

In general, cell viability refers to a read-out of living cells in per cent, often relative to untreated cells.
